# Test results reported in PubChem BioAssay (NCATS).
# “And” between values parts separate entries of the source, which are not always exact repeats. Equal values may be shown once. A number with no mark means an inactive call. Results filed as inconclusive are left out. The source holds several records for some structures; these can differ, active in one and inactive in another. The source made the active and inactive calls. Calls come from the whole dose curve; as a rule, active = well fitted curve in the direction sought with a large enough effect; inconclusive = small, poorly fitted or top-dose-only effect, or another doubt; inactive = no such curve, though single readings can be large or run the other way.
# Molecular target: Hexokinase-4 (Homo sapiens) + Glucokinase regulatory protein (Homo sapiens) (UniProt P35557+Q14397)
# Sequence (P35557 whole entry, looked up): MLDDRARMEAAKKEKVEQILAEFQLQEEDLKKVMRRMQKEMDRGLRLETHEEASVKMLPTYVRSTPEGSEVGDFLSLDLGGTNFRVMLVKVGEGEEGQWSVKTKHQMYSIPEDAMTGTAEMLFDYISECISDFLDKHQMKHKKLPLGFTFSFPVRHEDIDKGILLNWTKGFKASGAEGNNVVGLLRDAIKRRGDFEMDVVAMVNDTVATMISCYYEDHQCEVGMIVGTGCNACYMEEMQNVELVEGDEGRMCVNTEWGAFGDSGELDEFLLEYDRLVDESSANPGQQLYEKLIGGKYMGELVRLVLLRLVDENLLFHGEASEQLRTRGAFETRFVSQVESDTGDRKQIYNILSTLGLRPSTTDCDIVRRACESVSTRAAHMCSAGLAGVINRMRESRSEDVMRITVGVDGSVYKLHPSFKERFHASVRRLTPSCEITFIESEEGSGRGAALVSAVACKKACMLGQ
# Sequence (Q14397 whole entry, looked up): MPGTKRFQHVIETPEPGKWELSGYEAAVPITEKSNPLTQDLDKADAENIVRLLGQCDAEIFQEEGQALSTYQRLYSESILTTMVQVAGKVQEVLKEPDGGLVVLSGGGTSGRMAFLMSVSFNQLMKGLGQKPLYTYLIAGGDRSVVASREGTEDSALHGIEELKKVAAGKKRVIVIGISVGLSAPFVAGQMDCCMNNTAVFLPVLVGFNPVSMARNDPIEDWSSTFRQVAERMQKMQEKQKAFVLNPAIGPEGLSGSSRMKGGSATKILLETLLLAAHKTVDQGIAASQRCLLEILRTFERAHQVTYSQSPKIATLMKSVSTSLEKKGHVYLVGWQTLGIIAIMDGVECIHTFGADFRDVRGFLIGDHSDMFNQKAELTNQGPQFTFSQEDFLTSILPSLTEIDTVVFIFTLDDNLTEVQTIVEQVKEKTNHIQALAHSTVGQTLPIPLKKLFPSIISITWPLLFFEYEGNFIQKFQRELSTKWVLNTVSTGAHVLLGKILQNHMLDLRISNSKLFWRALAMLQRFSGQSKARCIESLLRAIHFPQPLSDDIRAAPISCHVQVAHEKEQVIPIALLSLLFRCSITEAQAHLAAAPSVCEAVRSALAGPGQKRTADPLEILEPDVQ
# Assay: qHTS assay for inhibitors of recombinant human GCK-GKRP interaction: HTRF assay (AID 743207);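 note: 0% = DMSO with GCK present and -100% = DMSO wells lacking GCK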
# Details: recombinant GCK-GKRP HTRF binding, 60 min, with sorbitol-6-phosphate; series mostly up to 57.5 µM; activity change, negative = inhibition: at the top concentration
# How it was run: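 HTRF binding of 5 nM GST-GCK and 5 nM FLAG-GKRP with 2 uM S6P in pH 7.1 Hepes buffer (MgCl2, KCl, DTT, Tween 20, BSA). Anti-FLAG XL665 and anti-GST donor added, 60 min at room temperature; 665/615 nm read, normalized to with- and without-GCK controls.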
row,Structure (SMILES),"activity change, negative = inhibition [%]"
1,CN(C)C(=O)Oc1ccc[n+](C)c1,7.28
2,COCCc1ccc(OCC(O)CNC(C)C)cc1 (stereo not drawn),-3.61
3,NC(N)=NC(=O)Cc1c(Cl)cccc1Cl,-9.75
4,N[C@@H](COP(=O)(O)O)C(=O)O,8.78
5,Cc1cccc(C)c1NC(=O)C(C)N (stereo not drawn),-10.3
6,CC(=O)[C@@]1(O)CC[C@H]2[C@@H]3CCC4=CC(=O)CC[C@]4(C)[C@H]3CC[C@@]21C,9.29
7,O=C(O)CP(=O)(O)O,-0.964
8,CNCCC(Oc1ccccc1OC)c1ccccc1 (stereo not drawn),6.96
9,OCCN1CCN(CCCN2c3ccccc3C=Cc3ccccc32)CC1,2.36
10,CC[N+](C)(C)c1cccc(O)c1,-0.0902
11,Cc1ccc(Cl)c(Nc2ccccc2C(=O)O)c1Cl,-4.44
12,CCN1CCc2nc(N)oc2CC1,9.71
13,CCCN(CCC)C(=O)C(CCC(=O)O)NC(=O)c1ccccc1 (stereo not drawn),10.1
14,O=C(CCCN1CCC(O)(c2cccc(C(F)(F)F)c2)CC1)c1ccc(F)cc1,11.5
15,COC(=O)C1=C(C)NC(C)=C(C(=O)OC(C)(C)CN(C)CCC(c2ccccc2)c2ccccc2)C1c1cccc([N+](=O)[O-])c1 (stereo not drawn),10.3
16,Cc1ccc(S(=O)(=O)NC(=O)NN2CCCCCC2)cc1,-2.99
17,c1cc(CN2CCCCC2)cc(OCCCNc2nc3ccccc3s2)c1,5.41

row,Structure (SMILES),"activity change, negative = inhibition [%]"
1,O=C(CCNNC(=O)c1ccncc1)NCc1ccccc1,-0.287
2,CN1CCN(CC(=O)N2c3ccccc3C(=O)Nc3cccnc32)CC1,-13.9
3,CN(C)CC/C=C1\c2ccccc2COc2ccccc21,-8.84
4,O=C1CC2(CCCC2)CC(=O)N1CCCCN1CCN(c2ncccn2)CC1,2.68
5,Fc1ccc(C(c2ccc(F)cc2)N2CCN(C/C=C/c3ccccc3)CC2)cc1,10.5
6,CCN(Cc1ccncc1)C(=O)C(CO)c1ccccc1 (stereo not drawn),-0.0167
7,CN=C(NC#N)NCCSCc1nc[nH]c1C,3.8
8,O=c1[nH]c(=O)n([C@H]2C[C@H](O)[C@@H](CO)O2)cc1Br,3.58
9,CC(C)NNC(=O)c1ccncc1,2.02
10,CCN(CC)CCOCCOC(=O)C1(c2ccccc2)CCCC1,19.4
11,CC1=NS(=O)(=O)c2cc(Cl)ccc2N1,-13
12,CC(C)NCC(O)c1cc(O)cc(O)c1 (stereo not drawn),-2.56
13,C[C@]12CC[C@@H]3c4ccc(O)cc4C[C@@H](CCCCCCCCCS(=O)CCCC(F)(F)C(F)(F)F)[C@H]3[C@@H]1CC[C@@H]2O (stereo partly drawn),-1.47
14,COc1ccc2c(c1OC)C(=O)O[C@@H]2[C@H]1c2c(cc3c(c2OC)OCO3)CCN1C,-18
15,Cc1ccc(=O)n(-c2ccccc2)c1,4.31
16,CCOC(=O)C1=C(C)NC(C)=C(C(=O)OC)C1c1cccc(Cl)c1Cl (stereo not drawn),-4
17,Brc1c(NC2=NCCN2)ccc2nccnc12,14.7

# Tested on: not listed separately
# Assay: qHTS Assay for Identifying Gametocytocidal Compounds (AID 743244); note: potency is the fitted concentration of half-maximal effect;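 for max response: % is set by controls: 0 for no effect and ±100 for the full control effect; actives lower the fluorescent signal which means gametocytes are killed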
# Details: P. falciparum 3D7 stage III-V gametocytes, alamarBlue, 72 h; max response: active compounds read low
# How it was run: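 Late gametocytes (III–V), P. falciparum 3D7; 72 h drug, then 24 h alamarBlue; resazurin reduction read by fluorescence.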
Structure (SMILES),max response,Potency
CN(C)C(=O)Oc1ccc[n+](C)c1,-5.59% and 6.64%,–
COCCc1ccc(OCC(O)CNC(C)C)cc1 (stereo not drawn),-3.26% and -1.45% and -10.9%,–
NC(N)=NC(=O)Cc1c(Cl)cccc1Cl,5.89% and 26.9%,–
N[C@@H](COP(=O)(O)O)C(=O)O,-4.33% and 12%,–
Cc1cccc(C)c1NC(=O)C(C)N (stereo not drawn),6.83% and 24.8%,–
CC(=O)[C@@]1(O)CC[C@H]2[C@@H]3CCC4=CC(=O)CC[C@]4(C)[C@H]3CC[C@@]21C,5.26% and 15.8%,–
O=C(O)CP(=O)(O)O,-7.11% and 18.5%,–
CNCCC(Oc1ccccc1OC)c1ccccc1 (stereo not drawn),19.3%,–
OCCN1CCN(CCCN2c3ccccc3C=Cc3ccccc32)CC1,-7.06% and 7.36%,11.2 µM (active)
CC[N+](C)(C)c1cccc(O)c1,22.6% and 18%,–
Cc1ccc(Cl)c(Nc2ccccc2C(=O)O)c1Cl,-8.31% and 12.8%,–
CCN1CCc2nc(N)oc2CC1,11% and 14%,–
CCCN(CCC)C(=O)C(CCC(=O)O)NC(=O)c1ccccc1 (stereo not drawn),9.09% and 23.8%,–
O=C(CCCN1CCC(O)(c2cccc(C(F)(F)F)c2)CC1)c1ccc(F)cc1,20%,–
COC(=O)C1=C(C)NC(C)=C(C(=O)OC(C)(C)CN(C)CCC(c2ccccc2)c2ccccc2)C1c1cccc([N+](=O)[O-])c1 (stereo not drawn),7.33% and 12.6%,–
Cc1ccc(S(=O)(=O)NC(=O)NN2CCCCCC2)cc1,-5.27% and 9.03%,–
c1cc(CN2CCCCC2)cc(OCCCNc2nc3ccccc3s2)c1,-9.42%,–

Structure (SMILES),max response,Potency
O=C(CCNNC(=O)c1ccncc1)NCc1ccccc1,-0.149% and 4.87%,–
CN1CCN(CC(=O)N2c3ccccc3C(=O)Nc3cccnc32)CC1,0.314% and 3.31%,–
CN(C)CC/C=C1\c2ccccc2COc2ccccc21,1.05% and 7.48%,–
Fc1ccc(C(c2ccc(F)cc2)N2CCN(C/C=C/c3ccccc3)CC2)cc1,16.8% and 11%,–
CCN(Cc1ccncc1)C(=O)C(CO)c1ccccc1 (stereo not drawn),10.4% and 27%,–
CN=C(NC#N)NCCSCc1nc[nH]c1C,2.14% and 13.4%,–
O=c1[nH]c(=O)n([C@H]2C[C@H](O)[C@@H](CO)O2)cc1Br,2.92% and 14.4%,–
CC(C)NNC(=O)c1ccncc1,-4.04% and 10%,–
CC1=NS(=O)(=O)c2cc(Cl)ccc2N1,4.85%,–
CC(C)NCC(O)c1cc(O)cc(O)c1 (stereo not drawn),4.9% and 20.6%,–
CN/C(=C\[N+](=O)[O-])NCCSCc1ccc(CN(C)C)o1,33.4%,–
CCn1nc(C(=O)O)c(=O)c2cc3c(cc21)OCO3,3.16% and -5.51%,–
COc1ccc2c(c1OC)C(=O)O[C@@H]2[C@H]1c2c(cc3c(c2OC)OCO3)CCN1C,-4.58% and 10.4%,–
Cc1ccc(=O)n(-c2ccccc2)c1,6.86% and 22.4%,–
CCOC(=O)C1=C(C)NC(C)=C(C(=O)OC)C1c1cccc(Cl)c1Cl (stereo not drawn),21.2% and 4.35%,–
Brc1c(NC2=NCCN2)ccc2nccnc12,-8.09% and 19.7%,–
